Source: PubChem
EBV LMP1 NFkB – reduces LMP1-driven NF-kappaB luciferase signal | LMP1-induced NF-kappaB luciferase reporter cells, luminescence | inhibition, % at 12.5 µM | hit rate 0.69% among 350,000 | AID 504558; in the data active means inhibition above about 41%;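 further: 0% = neutral control wells and 100% = reference inhibitor control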
aSyn 5UTR inh – MLPCN primary screen, SNCA 5' untranslated region; alpha-synuclein 5'UTR reporter, inhibitor activity; inhibition, % (tested at 7.5 µM); hit rate 0.82% among 300,000; in the data active means inhibition above about 60%;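 further: H4 neuroglioblastoma cells stably carrying SNCA 5'UTR luciferase fusion; 0% = DMSO wells and 100% = positive control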
PAX8 inh HTS – PAX8 transcriptional activity inhibition; RMG-I TPO-luciferase reporter, SteadyGlo, 24 h; hit rate 1.2% among 360,000; inhibition, % at 12.6 µM;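 active means mean replicate inhibition at least 60% with every replicate also reaching 60%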;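 further: luciferase light reporting Pax8 driven TPO promoter activity; plate controls were median of neutral control wells for no effect and mitoxantrone controls for full effect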
Shn3 inh set2 – inhibitors of Schnurri-3 3'UTR reporter in osteoblasts; Clone20 osteoblast Shn3 3'UTR firefly luciferase, 24 h; inhibition, % at 12.5 µM; hit rate 0.52% among 360,000;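 active means mean inhibition of at least 75% with every replicate also reaching 75%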;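 further: 0% = median of neutral control wells and 100% = pilot-screen positive control compound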
MITF TRPM1 inh – reduces MITF-dependent TRPM1 promoter luciferase signal; SK-MEL-5 TRPM1 promoter luciferase, 24 h; inhibition, % at 12.5 µM; hit rate 0.83% among 330,000; AID 488899;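 active means mean inhibition across replicates of 60% or more, whatever share of single replicates reaches that level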
An asterisk follows results filed as active; x = no result given; ! = a repeat was not active. Hits are enriched below; roughly 2.1% of the tested compounds scored in any of these assays.

SMILES	EBV LMP1 NFkB	aSyn 5UTR inh	PAX8 inh HTS	Shn3 inh set2	MITF TRPM1 inh
CC(=O)N1CCc2c(sc(NC(=O)c3ccc([N+](=O)[O-])o3)c2C(N)=O)C1	-25.5	x	86.6*	99.5*	x
S=C(NCc1ccccn1)NN=Cc1ccccn1	61.0*	x	-9.7	81.5	69.9*
COCCn1c(C)cc(C(=O)COC(=O)c2cccc(O)c2)c1C	82.1*	67.4*	39.3	53.5	42.6
C[C@@H]1CN([C@H](C)CO)C(=O)c2cc(NC(=O)Nc3ccc(C(F)(F)F)cc3)ccc2O[C@@H](C)CCCCO[C@@H]1CN(C)Cc1ccccc1	x	x	109.3*	x	x
Cc1ccc(-c2nnc(N3CCC(C)CC3)c3ccccc23)cc1C	7.1	7.8	34.9	90.5*	18.0
COc1cc(OC)cc(C(=O)N[C@H](C(=O)OCC(=O)c2ccc3c(c2)NC(=O)CO3)C(C)C)c1	-22.0	33.6	0.5	1.7	10.8
C=CCn1c(SCc2csc(C)n2)nc2sc3c(c2c1=O)CCCC3	44.1*	34.7	x	42.9	3.9
COc1ccc(C(=O)NC2CCCc3ccccc32)cc1 (configuration not stated)	-3.8	11.7	-22.9	0.6	7.1
COc1ccc(NC(=O)N(C)C[C@H]2Oc3ccc(NC(=O)Cc4ccccc4)cc3CC(=O)N([C@H](C)CO)C[C@H]2C)cc1	-1.2	x	-1.5	-3.3	3.0
CCCC(=O)NC(c1ccc(C(C)C)cc1)c1ccc2cccnc2c1O (configuration not stated)	61.9*	83.1*	95.3*	90.9*	49.4
CC(C)(C)c1ccc(Cn2c(=N)n(CC(O)c3ccco3)c3ccccc32)cc1 (configuration not stated)	-87.3	101.2*	x	82.5*	98.0*
COC(=O)c1c(C)oc2ccc(N(C(=O)c3ccncc3)S(=O)(=O)c3ccc(C)cc3)cc12	25.8	109.8*	x	61.5	40.5
O=C(c1ccco1)N1CCN(Cc2nc3ccccc3c(=O)n2-c2ccc(F)cc2)CC1	-0.5	-5.7	x	10.1	3.9
CCOC(=O)[C@]12CCC=C1N(Cc1ccccc1)C(=O)[C@H](CC(=O)N1CCN(C(=O)c3ccco3)CC1)C2	x	x	44.8	x	x
COc1ccc(OC)c(CCNC(=O)CCn2nc(C)c3c(C)n(-c4ccccc4)nc3c2=O)c1	54.9*	14.9	9.0	2.7	13.3
O=C1Nc2ccc(Br)cc2/C1=C/C(=O)c1ccc2c(c1)OCO2	3.4	9.6	25.5	97.2*	66.1*
C[C@@H]1CN([C@@H](C)CO)C(=O)CCCn2nncc2CO[C@H]1CN(C)C(=O)NC1CCCCC1	-3.9	x	-7.0	-1.6	x
COc1ccc(OC)c2c1sc(=NC(=O)c1ccco1)n2C	52.8*	-44.9	-11.4	-12.7	4.2
Cc1ccc(NC2=C(N3CCOCC3)C(=O)c3ccccc3C2=O)cc1	3.6	-83.6	x	-47.1	6.2
COc1ccc(NC(=O)CCC(=O)N/N=C/c2ccc([N+](=O)[O-])s2)cc1	1.5	-79.1	x	-8.0	72.2*
CC(C)NCC(O)COc1cccc2[nH]ccc12 (configuration not stated)	-3.2	x	x	-3.4	1.6
Cc1ccccc1-c1nnc(NC(=O)c2ccc(N3C(=O)CCC3=O)cc2)s1	-1.7	-17.2	5.1	0.3	-8.8
Cn1c(N2CCOCC2)c(/C=N/OC(=O)c2ccc(F)cc2)c2ccccc21	3.3	72.7*	x	1.1	4.6
COc1ccc(CN(C)C[C@@H]2OCCCC[C@H](C)Oc3ccc(NC(=O)Nc4ccc(C(F)(F)F)cc4)cc3C(=O)N([C@H](C)CO)C[C@H]2C)cc1	x	x	103.6*	x	x
O=C(Nc1ccc([N+](=O)[O-])cc1)c1cncc(Br)c1	42.9*	-34.2	-26.8	-11.4	-6.4
SMILES	EBV LMP1 NFkB	aSyn 5UTR inh	PAX8 inh HTS	Shn3 inh set2	MITF TRPM1 inh
O=C(NCCN1CCOCC1)c1ccc(Cl)c(Cl)c1	-5.2	4.4	2.7	-14.0	-6.3
c1ccc2c(c1)CC(N1CCCCC1)c1ccccc1S2 (configuration not stated)	-21.6	89.8*	4.6	-19.6	0.8
Cc1ccc(NCc2nc3ccccc3n2C)c(C)c1	-0.9	-0.4	-23.5	-27.9	19.4
Cc1cc(C(=O)Nc2nc(-c3ccccn3)cs2)ccc1[N+](=O)[O-]	13.0	31.1	25.0	33.0	6.8
Cc1ccc(/C=N/Nc2ccnc3cc(Cl)ccc23)c(C)c1	5.1	38.4	11.2	4.2	86.8*
Cc1[nH]c2ccccc2c1C(=O)CSc1ccccc1	-12.4	-86.2	-2.4	-54.6	-14.1
Cc1ccc(C)c(Nc2c(F)c(F)c(F)c(F)c2C(=O)O)c1	4.8	7.3	10.9	6.2	9.0
Cc1noc(C)c1S(=O)(=O)Nc1ccc2c(c1)CC(=O)N([C@@H](C)CO)C[C@H](C)[C@H](CN(C)Cc1ccc(Cl)c(Cl)c1)O2	x	x	19.4	x	x
Cn1cc(S(=O)(=O)N2CCN(C(=O)c3ccco3)CC2)c(=O)n(C)c1=O	87.5*	10.6	-29.5	17.3	-18.9
C(=NN1CCCCCC1)c1ccc2ccccc2n1	84.4*	x	x	86.3*	93.2*
O=C(c1ccco1)N1CCN(C(=O)N2c3ccccc3Sc3ccccc32)CC1	5.3	80.9*	x	27.9	52.5
Cc1[nH]nc2nc3c(c(OC(=O)c4ccccc4)c12)c(=O)n(C)c(=O)n3C	x	-14.1	x	x	x
CCN(CC)C(=O)Oc1ccc(Cl)c2cccnc12	-0.7	22.7	26.4	5.8	12.0
CCOC(=O)c1sc(NC(=O)CCCCCN2C(=O)c3cccc4cccc(c34)C2=O)nc1C	-47.9	x	x	17.7	66.9*
COc1ccc(-c2ccc3c(c2)[C@@H]2[C@@H](CCN2S(=O)(=O)c2ccc(F)cc2)[C@@H](CO)N3C)cc1	x	x	7.4	x	x
C=CCn1c(C)cc(C2=NNC(=Nc3ccc(C)cc3)SC2)c1C	-13.4	-4.2	14.8	10.0	-28.5
CNC(=O)c1cc(Cl)c(OC)c(OC)c1	-1.6	-0.6	6.3	14.4	-10.2
O=[N+]([O-])c1cc([N+](=O)[O-])c2c(=Nc3ccccc3)n(-c3ccccc3)n(O)c2c1	-10.5	-77.5	37.1	-6.7	61.1*
CCC(=O)Nc1cc(ON=C(C)C)cc([N+](=O)[O-])c1	-8.9	7.1	-20.1	-4.1	5.2
O=C(COc1ccccc1Cl)NNC(=O)c1cc(S(=O)(=O)N2CCOCC2)ccc1N1CCCC1	-6.8	-1.3	8.1	8.3	11.5
CCOC(=O)c1c(CSc2nc(C)cc(C)c2C#N)n(C)c2cc(Br)c(OC(C)=O)cc12	50.2*	41.5	9.7	77.5	40.1
O=C(NCc1ccco1)C1CC(=O)N(c2cccc(Cl)c2)C1 (configuration not stated)	65.3*	9.5	7.6	9.1	-12.2
O=S1(=O)CC(N2CCCCC2)C(N2CCCCC2)C1 (configuration not stated)	50.9*	-24.7	x	6.7	14.0
CNC(=S)N/N=C/c1ccc(-c2cccc(C(=O)O)c2)o1	15.1	14.7	-36.1	-50.7	0.0
Cc1cc(C)cc(NC(=S)N=Nc2c(O)n(C)c3ccc(S(=O)(=O)N4CCOCC4)cc23)c1	36.3	63.4*	27.5	57.2	17.4
O=C(CCl)N1c2ccccc2CCc2ccccc21	-8.3	-9.8	17.1	-22.8	75.2*
COc1cc(NC(=O)c2csc(N)n2)cc(C(=O)Nc2cccc(C(F)(F)F)c2)c1	-9.1	33.9	81.9*!	-13.0	31.6
Nc1ccc2c(c1)C(=O)c1ccccc1-2	5.3	-13.6	-2.1	2.6	-11.9
C=C(NC(=O)C(=C)NC(=O)c1csc(C2=NC3c4csc(n4)C4NC(=O)c5csc(n5)C(C(C)(O)C(C)O)NC(=O)C5CSC(=N5)/C(=C/C)NC(=O)C(C(C)O)NC(=O)c5csc(n5)C3(CC2)NC(=O)C(C)NC(=O)C(=C)NC(=O)C(=C)NC(=O)C(C(C)C)NC2C=Cc3c(C(C)O)cc(nc3C2O)C(=O)OC4C)n1)C(N)=O (configuration not stated)	64.8*	x	46.4	85.5*	94.2*
